{"source": "the supplement of paper PMC11577813", "about": "“Eurasian spruce bark beetle detects lanierone using a highly expressed specialist odorant receptor, present in several functional sensillum types” (BMC Biology, 2024)", "system": "lanierone-responsive B-neuron OSN class (ItypOR36)", "assay": "net action potential response of lanierone B-neuron (blank-subtracted) (spikes/s (Hz)); higher = stronger excitation", "conditions": "10 µg on filter paper, neuron: B neuron (small spike amplitude)", "procedure": "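Single sensillum recordings from antennal olfactory sensilla of live adult Ips typographus. Each compound was 10 µg in paraffin oil, delivered as a 0.5 s puff. Net response = spikes in the first 0.5 s of response minus the 0.5 s pre-stimulus count, doubled to give Hz, with blank response subtracted. Values are for the small-spike lanierone-responsive B-neuron (putatively expressing ItypOR36), recorded in sensilla co-housing the A-neuron class; N = 1-4, averaged.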", "key": {"[1]": {"conditions": "co-localized A-neuron class: (4S)-cis-verbenol"}, "[2]": {"conditions": "co-localized A-neuron class: (5S,7S)-trans-conophthorin"}, "[3]": {"conditions": "co-localized A-neuron class: (+)-isopinocamphone"}, "[4]": {"conditions": "co-localized A-neuron class: (+)-trans-4-thujanol"}, "[5]": {"conditions": "co-localized A-neuron class: ipsdienol"}, "[6]": {"conditions": "co-localized A-neuron class: myrcene"}, "[7]": {"conditions": "co-localized A-neuron class: p-cymene"}}, "note": "± gives the standard deviation of the averaged measurements."}
{"smiles": "C=CCc1ccc(OC)cc1", "note": "[Estragole]", "values": [{"measurement": "net action potential response", "setting": "[1]", "result": "1.33 ± 7.6"}, {"measurement": "net action potential response", "setting": "[2]", "result": "0 ± 7.8"}, {"measurement": "net action potential response", "setting": "[3]", "result": "0 ± 2"}, {"measurement": "net action potential response", "setting": "[4]", "result": "0 ± 4.3"}, {"measurement": "net action potential response", "setting": "[5]", "result": "4 ± 5.3"}, {"measurement": "net action potential response", "setting": "[6]", "result": -8}, {"measurement": "net action potential response", "setting": "[7]", "result": "-2.67 ± 1.1"}]}
{"smiles": "Cc1ccccc1", "note": "[Toluene]", "values": [{"measurement": "net action potential response", "setting": "[1]", "result": "2 ± 4"}, {"measurement": "net action potential response", "setting": "[2]", "result": "-1 ± 5"}, {"measurement": "net action potential response", "setting": "[3]", "result": -4}, {"measurement": "net action potential response", "setting": "[4]", "result": "1 ± 1.1"}, {"measurement": "net action potential response", "setting": "[5]", "result": "-2 ± 3.5"}, {"measurement": "net action potential response", "setting": "[6]", "result": 0}, {"measurement": "net action potential response", "setting": "[7]", "result": 0}]}
{"smiles": "O=Cc1ccccc1", "note": "[Benzaldehyde]", "values": [{"measurement": "net action potential response", "setting": "[1]", "result": "0 ± 3.5"}, {"measurement": "net action potential response", "setting": "[2]", "result": "0.667 ± 1.1"}, {"measurement": "net action potential response", "setting": "[3]", "result": "-2.67 ± 3.1"}, {"measurement": "net action potential response", "setting": "[4]", "result": "-2.5 ± 10"}, {"measurement": "net action potential response", "setting": "[5]", "result": "2 ± 7.2"}, {"measurement": "net action potential response", "setting": "[6]", "result": -6}, {"measurement": "net action potential response", "setting": "[7]", "result": 0}]}
